Laboratory results from PubChem BioAssay.
A number with no mark means an inactive call. The list shows a part of the results. Calls of active or inactive are those of the source. Rule as the data show it, unless noted: active = inhibition above about 22%; inactive = the rest.

Tests used:
[1] = target: Glutathione S-transferase omega-1 (Homo sapiens) (UniProt P78417); assay: GSTO1 inhibitor hit confirmation, counter-screen for RBBP9 inhibitor project, biochemical, fluorescence polarization, triplicate (AID 2176;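 active = inhibition above the primary screen's cutoff, its mean inhibition plus 3 SD, cut at about 35% in these data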;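 also: loss of polarization as inhibitors block binding of rhodamine sulfonate ester activity probe; 0% = GSTO1 with DMSO and 100% = wells lacking GSTO1 enzyme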); conditions: recombinant GSTO1, probe fluorescence polarization; at 5.96 µM; hits give high values
Chain of Glutathione S-transferase omega-1 (Homo sapiens) (P78417 whole entry, looked up): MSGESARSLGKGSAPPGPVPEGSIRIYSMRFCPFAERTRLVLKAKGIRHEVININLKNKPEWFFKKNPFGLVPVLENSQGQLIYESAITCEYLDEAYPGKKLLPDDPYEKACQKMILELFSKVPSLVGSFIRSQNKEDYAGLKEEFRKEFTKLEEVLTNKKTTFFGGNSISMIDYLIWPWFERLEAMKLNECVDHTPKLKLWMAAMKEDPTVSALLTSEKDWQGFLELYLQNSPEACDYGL

[2] = StAR promoter reporter inhibitors, counter-screen for LRH-1 inverse agonist project, cell-based, luminescence, high throughput (AID 651611; in the data active = inhibition above about 28%); conditions: StAR promoter luciferase reporter counterscreen, at 3.6 µM, hits give high values
[3] = target: Nuclear receptor subfamily 5 group A member 2 (Homo sapiens) (UniProt O00482); assay: LRH-1 (NR5A2) inverse agonists, retest, confirmation, cell-based, luminescence (AID 651613; in the data active = inhibition above about 42%;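 also: HEK293T cells co-transfected with LRH-1 and StAR promoter luciferase reporter; 0% = vehicle wells and 100% = parental cells lacking receptor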); conditions: cell-based LRH-1 luciferase reporter, inverse agonism; at 3.6 µM; hits give high values
[4] = target: Steroidogenic factor 1 (Homo sapiens) (UniProt Q13285); assay: SF1 (NR5A1) inverse agonists, counter-screen for LRH-1 inverse agonist project, cell-based, luminescence, high throughput (AID 651614; in the data active = inhibition above about 44%;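 also: cells cotransfected with StAR promoter reporter and SF1 expression vector; 0% = vehicle on cells with receptor and 100% = vehicle on cells lacking receptor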); conditions: cell-based SF1 luciferase reporter, at 3.6 µM, hits give high values
[5] = VP16 transactivation reporter inhibitors, counter-screen for LRH-1 inverse agonist project, cell-based, luminescence, high throughput (AID 651615; in the data active = inhibition above about 33%); conditions: Gal4-VP16 luciferase reporter cells, at 3.6 µM, hits give high values
[6] = target: Lytic switch protein BZLF1 (Epstein-Barr virus (strain B95-8)) (UniProt P03206); assay: EBV Zta binding to ZRE DNA, inhibitors, confirmation, biochemical, fluorescence polarization, triplicate (AID 2361;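 active = mean inhibition across triplicate runs above the hit threshold derived for the original primary screen, cut at about 33% in these data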;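 also: 0% = Zta with DMSO and 100% = wells lacking Zta protein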); conditions: at 11.1 µM, hits give high values
Chain of Lytic switch protein BZLF1 (Epstein-Barr virus (strain B95-8)) (P03206 whole entry, looked up): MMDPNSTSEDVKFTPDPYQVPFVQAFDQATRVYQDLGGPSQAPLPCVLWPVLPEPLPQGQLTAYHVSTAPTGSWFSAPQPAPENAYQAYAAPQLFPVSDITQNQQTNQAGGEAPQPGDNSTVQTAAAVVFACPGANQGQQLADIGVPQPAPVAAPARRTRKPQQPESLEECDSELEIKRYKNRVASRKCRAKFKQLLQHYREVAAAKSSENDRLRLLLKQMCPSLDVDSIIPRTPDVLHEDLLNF

[7] = test system: Epstein-Barr virus nuclear antigen 1 (EBNA-1), Human herpesvirus 4; assay: EBNA-1 DNA-binding inhibition, counter-screen for ZTA inhibitor project, biochemical, fluorescence polarization (AID 2362; call rule not given here); conditions: at 14.8 µM, hits give high values
[8] = test system: transactivating tegument protein VP16 (Human herpesvirus 1); assay: VP16 transactivation reporter inhibitors, counter-screen for SRC2 inhibitor project, cell-based, luminescence, single concentration (AID 652007; in the data active = inhibition above about 36%); conditions: cell-based VP16 transactivation luciferase reporter, at 8.9 µM, hits give high values
[9] = target: Nuclear receptor coactivator 2 (Homo sapiens) (UniProt Q15596); assay: SRC2 coactivator transcriptional activity inhibitors, confirmation, cell-based, luminescence, HEK293, triplicate (AID 652008;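 active = mean inhibition above 46.5%, the solvent-only control mean plus 3 SD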;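 also: 0% = DMSO-treated cells and 100% = Gossypol at 36 µM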); conditions: HEK293 GAL4-SRC2 luciferase reporter, at 8.9 µM, hits give high values
[10] = target: Receptor-interacting serine/threonine-protein kinase 2 (Homo sapiens) (UniProt O43353); assay: NOD2-RIPK2 binding disruptors, retest, confirmation, fluorescence, CHO cells, BLA complementation, triplicate (AID 624370;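 active = mean inhibition across replicates above a set limit taken from the earlier primary screen, cut at about 21% in these data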;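 also: 0% = DMSO-only wells and the high end = clavulanate BLA-blocked wells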); conditions: CCF4 FRET, at 4.98 µM, hits give high values
[11] = beta-lactamase reporter inhibitors in CHO cells, confirmation, artefact control for NOD2-RIPK2 interaction inhibitor project, cell-based, CHO-K1 CMV-bla, CCF4 FRET, fluorescence (AID 624371;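 active = mean inhibition above the low-control mean inhibition plus three low-control SD, cut at about 11% in these data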;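 also: 0% = DMSO only wells and 100% = clavulanate high control wells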); conditions: CCF4 FRET ratio, counterscreen, at 4.98 µM, hits give high values
[12] = target: Oxytocin receptor (Homo sapiens) (UniProt P30559); assay: human OXTR agonists, confirmation, fluorescence, CHO-OTR cells, triplicate (AID 434963;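 active = mean activation above about 20% derived from the earlier single-dose screen, limit read from the data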;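 also: peak over minimum fluorescence ratio per well during a 100 second FLIPR read; 0% = DMSO alone and 100% = oxytocin high control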); conditions: Fluo-8 calcium fluorescence, agonist, at 3 µM, hits give high values
Chain of Oxytocin receptor (Homo sapiens) (P30559 whole entry, looked up): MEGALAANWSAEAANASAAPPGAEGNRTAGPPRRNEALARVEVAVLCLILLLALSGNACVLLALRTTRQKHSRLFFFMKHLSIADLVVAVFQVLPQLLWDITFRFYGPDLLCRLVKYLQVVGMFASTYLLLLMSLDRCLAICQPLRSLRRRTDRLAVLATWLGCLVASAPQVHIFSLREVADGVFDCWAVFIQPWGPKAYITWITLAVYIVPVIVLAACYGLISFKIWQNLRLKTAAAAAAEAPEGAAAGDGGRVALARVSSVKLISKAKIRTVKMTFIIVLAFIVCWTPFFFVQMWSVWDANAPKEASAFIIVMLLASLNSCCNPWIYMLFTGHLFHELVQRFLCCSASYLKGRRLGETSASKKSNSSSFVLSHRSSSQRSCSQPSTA

[13] = target: Vasopressin V1a receptor (Homo sapiens) (UniProt P37288); assay: V1a receptor agonists, calcium signal, counter-screen for OXTR agonist project, triplicate, fluorescence, CHO-V1R cells (AID 434991;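 active = mean activation over triplicate exceeds the hit threshold set in the earlier primary screen, cut at about 20% in these data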;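 also: peak over basal fluorescence ratio within a 100 second read; 0% = DMSO alone and 100% = 3 nM vasopressin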); conditions: Fluo-8 calcium fluorescence, at 3 µM, hits give high values
Chain of Vasopressin V1a receptor (Homo sapiens) (P37288 whole entry, looked up): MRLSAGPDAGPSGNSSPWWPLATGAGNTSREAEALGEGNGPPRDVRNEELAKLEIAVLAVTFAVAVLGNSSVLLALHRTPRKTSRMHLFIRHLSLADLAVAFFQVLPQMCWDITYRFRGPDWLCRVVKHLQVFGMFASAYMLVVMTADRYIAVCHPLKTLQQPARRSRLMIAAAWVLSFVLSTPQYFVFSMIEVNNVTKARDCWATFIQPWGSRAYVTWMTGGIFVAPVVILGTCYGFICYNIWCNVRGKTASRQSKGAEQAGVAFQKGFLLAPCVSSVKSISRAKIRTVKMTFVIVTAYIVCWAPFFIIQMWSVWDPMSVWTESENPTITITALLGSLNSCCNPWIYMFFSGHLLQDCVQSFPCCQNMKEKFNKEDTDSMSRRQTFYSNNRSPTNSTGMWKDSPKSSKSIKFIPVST

[14] = target: Photoreceptor-specific nuclear receptor (Homo sapiens) (UniProt Q9Y5X4); assay: NR2E3 agonists, confirmation, biochemical, TR-FRET (AID 2379; in the data active = activation above about 20%); conditions: cell-free NR2E3 corepressor release, 5 h, at 3.98 µM, hits give high values
Chain of Photoreceptor-specific nuclear receptor (Homo sapiens) (Q9Y5X4 whole entry, looked up): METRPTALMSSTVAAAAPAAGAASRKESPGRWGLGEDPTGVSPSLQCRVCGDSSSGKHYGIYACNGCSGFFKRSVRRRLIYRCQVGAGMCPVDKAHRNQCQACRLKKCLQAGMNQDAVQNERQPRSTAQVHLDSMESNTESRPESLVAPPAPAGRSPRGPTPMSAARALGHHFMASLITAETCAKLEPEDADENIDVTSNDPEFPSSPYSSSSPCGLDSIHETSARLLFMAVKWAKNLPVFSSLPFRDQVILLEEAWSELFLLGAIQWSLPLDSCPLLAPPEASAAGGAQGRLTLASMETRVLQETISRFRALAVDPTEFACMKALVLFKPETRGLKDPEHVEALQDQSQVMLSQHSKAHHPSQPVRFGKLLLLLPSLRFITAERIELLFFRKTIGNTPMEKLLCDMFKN

[15] = target: Peroxisome proliferator-activated receptor gamma (Homo sapiens) + Nuclear receptor corepressor 2 (Homo sapiens) (UniProt P37231+Q9Y618); assay: agonists of PPARg-NCOR2 corepressor interaction, counter-screen for NR2E3 agonist project, biochemical, TR-FRET (AID 504787; in the data active = inhibition above about 20%;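 also: 0% = DMSO vehicle and 100% = wells without protein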); conditions: TR-FRET PPARg-NCOR2 coregulator interaction, at 3.98 µM, hits give high values
Chain of Peroxisome proliferator-activated receptor gamma (Homo sapiens) + Nuclear receptor corepressor 2 (Homo sapiens) (P37231 whole entry, looked up): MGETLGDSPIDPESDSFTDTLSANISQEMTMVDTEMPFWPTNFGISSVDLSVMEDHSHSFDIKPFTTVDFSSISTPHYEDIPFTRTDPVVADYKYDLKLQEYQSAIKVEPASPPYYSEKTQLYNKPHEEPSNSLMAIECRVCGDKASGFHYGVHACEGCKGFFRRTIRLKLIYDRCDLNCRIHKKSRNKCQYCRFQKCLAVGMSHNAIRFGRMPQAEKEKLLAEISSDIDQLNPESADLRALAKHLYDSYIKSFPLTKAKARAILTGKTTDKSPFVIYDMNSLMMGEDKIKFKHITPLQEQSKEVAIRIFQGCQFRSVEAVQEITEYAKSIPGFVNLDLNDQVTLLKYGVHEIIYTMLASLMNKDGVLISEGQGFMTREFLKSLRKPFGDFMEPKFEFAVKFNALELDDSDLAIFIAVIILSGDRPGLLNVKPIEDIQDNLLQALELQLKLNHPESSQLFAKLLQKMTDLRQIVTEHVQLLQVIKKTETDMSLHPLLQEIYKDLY
Chain of Peroxisome proliferator-activated receptor gamma (Homo sapiens) + Nuclear receptor corepressor 2 (Homo sapiens) (Q9Y618 whole entry, looked up): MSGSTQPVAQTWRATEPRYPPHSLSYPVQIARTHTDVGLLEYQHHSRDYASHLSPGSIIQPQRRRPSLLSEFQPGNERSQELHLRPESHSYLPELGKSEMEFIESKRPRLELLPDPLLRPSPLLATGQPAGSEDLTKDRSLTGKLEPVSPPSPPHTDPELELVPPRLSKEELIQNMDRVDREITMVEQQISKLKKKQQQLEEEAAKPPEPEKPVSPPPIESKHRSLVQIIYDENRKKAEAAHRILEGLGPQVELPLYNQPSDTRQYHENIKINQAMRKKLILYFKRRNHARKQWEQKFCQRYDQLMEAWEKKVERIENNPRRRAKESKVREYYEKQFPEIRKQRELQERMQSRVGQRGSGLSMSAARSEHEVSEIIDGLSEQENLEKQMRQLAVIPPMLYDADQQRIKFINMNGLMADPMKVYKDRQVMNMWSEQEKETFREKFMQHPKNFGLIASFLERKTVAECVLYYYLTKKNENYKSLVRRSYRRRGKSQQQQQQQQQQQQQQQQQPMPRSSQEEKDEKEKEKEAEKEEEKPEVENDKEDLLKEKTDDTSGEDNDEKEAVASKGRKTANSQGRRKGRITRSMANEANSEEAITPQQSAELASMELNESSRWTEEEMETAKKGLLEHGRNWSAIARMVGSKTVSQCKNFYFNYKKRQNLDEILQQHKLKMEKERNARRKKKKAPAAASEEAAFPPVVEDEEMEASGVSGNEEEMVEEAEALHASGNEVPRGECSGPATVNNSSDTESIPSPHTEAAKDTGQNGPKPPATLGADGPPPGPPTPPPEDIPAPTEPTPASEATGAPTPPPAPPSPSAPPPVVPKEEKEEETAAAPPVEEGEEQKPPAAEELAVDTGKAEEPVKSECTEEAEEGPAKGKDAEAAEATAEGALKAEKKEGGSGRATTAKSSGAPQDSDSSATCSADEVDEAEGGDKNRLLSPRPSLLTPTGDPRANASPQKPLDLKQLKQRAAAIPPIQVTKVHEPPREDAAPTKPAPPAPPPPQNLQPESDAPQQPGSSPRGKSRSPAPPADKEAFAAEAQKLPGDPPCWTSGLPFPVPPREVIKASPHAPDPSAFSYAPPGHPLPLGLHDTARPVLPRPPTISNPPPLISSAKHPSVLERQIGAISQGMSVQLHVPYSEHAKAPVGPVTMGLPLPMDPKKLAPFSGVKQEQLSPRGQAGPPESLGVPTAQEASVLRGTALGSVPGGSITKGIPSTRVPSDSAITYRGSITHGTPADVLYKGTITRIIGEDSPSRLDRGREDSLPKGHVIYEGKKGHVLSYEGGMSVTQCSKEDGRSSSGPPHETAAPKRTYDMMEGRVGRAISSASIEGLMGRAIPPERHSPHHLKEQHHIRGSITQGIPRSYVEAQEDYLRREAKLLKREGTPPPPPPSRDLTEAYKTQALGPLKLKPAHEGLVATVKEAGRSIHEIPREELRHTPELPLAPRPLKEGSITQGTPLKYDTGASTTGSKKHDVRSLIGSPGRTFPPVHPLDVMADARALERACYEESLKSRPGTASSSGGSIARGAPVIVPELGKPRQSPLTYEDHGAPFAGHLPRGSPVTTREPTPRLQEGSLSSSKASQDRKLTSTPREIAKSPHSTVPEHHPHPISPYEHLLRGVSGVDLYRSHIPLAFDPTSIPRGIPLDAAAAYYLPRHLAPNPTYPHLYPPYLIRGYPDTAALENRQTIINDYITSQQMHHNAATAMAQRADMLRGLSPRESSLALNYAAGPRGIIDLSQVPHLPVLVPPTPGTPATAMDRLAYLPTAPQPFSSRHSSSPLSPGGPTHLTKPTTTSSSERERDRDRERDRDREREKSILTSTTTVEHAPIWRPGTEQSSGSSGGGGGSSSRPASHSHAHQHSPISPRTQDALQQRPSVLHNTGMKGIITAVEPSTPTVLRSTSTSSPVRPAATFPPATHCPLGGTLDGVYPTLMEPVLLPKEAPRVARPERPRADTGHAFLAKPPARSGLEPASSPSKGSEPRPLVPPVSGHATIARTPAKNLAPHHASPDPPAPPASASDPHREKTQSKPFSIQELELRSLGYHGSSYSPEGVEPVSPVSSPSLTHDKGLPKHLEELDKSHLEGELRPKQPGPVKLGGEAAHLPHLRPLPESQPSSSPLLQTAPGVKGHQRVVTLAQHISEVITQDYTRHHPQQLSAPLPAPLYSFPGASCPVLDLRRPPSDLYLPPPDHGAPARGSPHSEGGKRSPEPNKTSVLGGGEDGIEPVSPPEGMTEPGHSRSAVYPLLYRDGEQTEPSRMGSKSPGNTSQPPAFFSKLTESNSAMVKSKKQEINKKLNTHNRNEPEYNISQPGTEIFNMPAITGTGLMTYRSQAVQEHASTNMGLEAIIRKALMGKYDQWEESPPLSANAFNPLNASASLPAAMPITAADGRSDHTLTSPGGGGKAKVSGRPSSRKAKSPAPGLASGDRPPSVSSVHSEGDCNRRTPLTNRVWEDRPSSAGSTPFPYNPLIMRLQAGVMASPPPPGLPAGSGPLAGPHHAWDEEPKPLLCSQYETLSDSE

[16] = target: Platelet-activating factor acetylhydrolase (Homo sapiens) (UniProt Q13093); assay: pPAFAH (PLA2G7) enzyme inhibitors, confirmation, biochemical, fluorescence polarization, human (AID 463230;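 active = mean inhibition of the triplicate above the hit cutoff set for the earlier primary screen, cut at about 25% in these data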;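 also: 0% = enzyme with DMSO and 100% = wells lacking pPAFAH enzyme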); conditions: recombinant pPAFAH, FP-Rh probe fluorescence polarization; at 3.39 µM; hits give high values
[17] = target: Nuclear receptor coactivator 3 (Homo sapiens) (UniProt Q9Y6Q9); assay: SRC3 coactivator transcriptional activity inhibitors, confirmation, cell-based, luminescence, quadruplicate (AID 588792;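 active = mean inhibition over 43.08%, the solvent-only control mean plus 3 SD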;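 also: 0% = DMSO treated cells and 100% = gossypol at 36 µM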); conditions: HEK293 GAL4-SRC3 luciferase reporter, at 3.6 µM, hits give high values
[18] = test system: transactivating tegument protein VP16 (Human herpesvirus 1), Gal4-VP16 luciferase reporter; assay: VP16 transactivation inhibitors, counter-screen for SRC3 inhibitor project, cell-based, luminescence, high throughput (AID 588794; in the data active = inhibition above about 30%); conditions: mammalian cells, VP16-driven luciferase reporter luminescence; at 3.6 µM; hits give high values
[19] = target: Insulin-degrading enzyme (Homo sapiens) (UniProt P14735); assay: human IDE inhibitors in live cells, confirmation, fluorescence polarization, HEK cells, FAbetaB substrate (AID 435028;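 active = mean inhibition across triplicate wells above the cutoff set by the earlier primary insulin-degrading enzyme screen, cut at about 16% in these data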;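 also: 0% = DMSO wells and 100% = 60 µM reference IDE inhibitor Ii1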); conditions: FAbetaB cleavage, at 5.59 µM, hits give high values
[20] = cytotoxicity in HEK cells, cytotoxicity control for IDE inhibitor project, cell-based, luminescence (AID 449730); conditions: HEK293 cytotoxicity, ATP luminescence; at 5.59 µM; hits give high values;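 also: 0% = vehicle wells and 100% = reference cytotoxic drug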
[21] = target: Nuclear receptor coactivator 1 (Homo sapiens) (UniProt Q15788); assay: SRC1 coactivator transcriptional activity inhibitors, confirmation, cell-based, luminescence, quadruplicate (AID 588820;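 active = mean inhibition above 46.68%, the untreated control wells mean plus 3 SD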;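 also: 0% = DMSO wells and 100% = gossypol 36 µM treated wells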); conditions: HEK293 GAL4-SRC1 luciferase reporter, at 3.6 µM, hits give high values
[22] = VP16 transactivation inhibitors, counter-screen for SRC1 inhibitor project, cell-based, luminescence, high throughput (AID 588824; in the data active = inhibition above about 25%); conditions: cell-based VP16 transactivation luciferase luminescence; at 3.6 µM; hits give high values

Structure (SMILES): Cc1nn(-c2ccccc2)c(C)c1NC(=O)CCl
- inhibition [1]: 83.7% (active)
- inhibition [2]: 28.1% (active)
- inhibition [3]: 35.5%
- inhibition [4]: 61.1% (active)
- inhibition [5]: -83.9%

Structure (SMILES): CCN1CCN(CCNC(=O)c2ccc(/C=C3/Sc4ccccc4N(Cc4cccc(C)c4)C3=O)cc2)CC1
- inhibition [6]: 49.5% (active)
- inhibition [7]: 1.16%

Structure (SMILES): Cc1ccc(N(Cc2cc(=O)[nH]c3ccccc23)C(=O)CCl)cc1
- inhibition [1]: 90% (active)
- inhibition [8]: 33.7%
- inhibition [9]: 51.6% (active)

Structure (SMILES): CN1CCN(CCCNC(=O)c2ccc(/C=C3\Oc4ccccc4N(Cc4ccc(Cl)cc4)C3=O)cc2)CC1
- inhibition [6]: 51.8% (active)
- inhibition [7]: -1.35%
- inhibition [10]: 29% (active)
- inhibition [11]: 12% (active)

Structure (SMILES): CCOc1cc(/C=C(\C#N)c2nc(-c3cccs3)c(NC(C)=O)s2)ccc1O
- activation [12]: 31.9% (active)
- activation [13]: 25.4% (active)

Structure (SMILES): COc1ccc(N2CCN(C(=O)CN3C(=O)COc4ccccc43)CC2)cc1
- inhibition [6]: -8.37%
- inhibition [7]: -9.94%

Structure (SMILES): CN(C)CCCN(C(=O)c1ccc(S(=O)(=O)N2CCCCCC2)cc1)c1nc2ccc(Br)cc2s1
- activation [12]: 6.69%
- activation [13]: 11.3%

Structure (SMILES): C#CCOCCOCCOCCNc1nc(N2CCN(C(=O)CCCCCCCCCCNC(=O)[C@H]([C@@H](C)CC)n3cc(CCCCN=C(N)N)nn3)CC2)nc(N2CCN(C(=O)CCCCCCCCCCNC(=O)[C@H](CO)n3cc(CCCSC)nn3)CC2)n1
- inhibition [6]: 57.5% (active)
- inhibition [7]: 1.4%

Structure (SMILES): CCCCCCCCCCOC(=O)Cn1c(COc2cccc(OC)c2)[n+](C)c2ccccc21
- activation [12]: 12%
- activation [13]: 14.7%

Structure (SMILES): Cc1cccc(NC(=O)c2sc3nc(N4CCOCC4)c4c(c3c2N)CCCC4)c1
- activation (reported as inhibition) [14]: -1.32%
- inhibition [15]: -0.47%

Structure (SMILES): CSc1nnc(SCc2nc3sc(C(=O)O)c(C)c3c(=O)[nH]2)s1
- inhibition [6]: 55.8% (active)
- inhibition [7]: 5.58%
- inhibition [16]: 43.4% (active)

Structure (SMILES): Cn1cnc2c1c(=O)n(Cc1ccccc1C#N)c(=O)n2C
- inhibition [6]: -1.92%
- inhibition [7]: -2.72%

Structure (SMILES): CCOC(=O)c1ccc(NC(=S)N2CCN(c3ccccn3)CC2)cc1
- activation (reported as inhibition) [14]: -3.59%
- inhibition [15]: -8.54%

Structure (SMILES): CCN(CCCNC(=O)c1ccc2c(c1)NC(=O)CN2C)c1cccc(C)c1
- inhibition [1]: 36.3% (active)
- inhibition [17]: 10.3%
- inhibition [18]: 1.36%

Structure (SMILES): CC1(C)Cc2ccccc2-c2[nH]c(=S)[nH]c(=O)c21
- activation (reported as inhibition) [14]: 28.7% (active)
- inhibition [15]: 25.9% (active)

Structure (SMILES): C/C(=N\NS(=O)(=O)c1ccc(Cl)cc1)c1ccc(NC(=O)c2ccco2)cc1
- activation [12]: 17.6%
- activation [13]: 11.1%

Structure (SMILES): COc1cccc(-n2c(=S)[nH]c3c(oc4ccccc43)c2=O)c1
- activation (reported as inhibition) [14]: 14.3%
- inhibition [15]: 8.55%

Structure (SMILES): COc1cccc(CNCCc2c[nH]c3ccccc23)c1OCc1ccccc1F
- activation [12]: 14.2%
- activation [13]: 12.1%

Structure (SMILES): CCOc1cc2c(Cl)ncnc2c(OCC)c1OCC
- inhibition [19]: 4.73%
- inhibition [20]: 6.67%

Structure (SMILES): Cc1cccc(N2CCN(C(=O)c3cccc(N4C(=O)C5C6C=CC(C6)C5C4=O)c3)CC2)c1C (configuration not stated)
- inhibition [19]: 31.1% (active)
- inhibition [20]: 17.6%

Structure (SMILES): O=C(C1=C[C@H](c2coc3ccccc3c2=O)C[C@H](OCc2ccc(CO)cc2)O1)N1CCN(Cc2ccccc2)CC1
- inhibition [19]: 2.63%
- inhibition [20]: 17.5%

Structure (SMILES): CC1(C)Cc2cccc(OCC(=O)N3CCN(c4ccc([N+](=O)[O-])cc4)CC3)c2O1
- inhibition [19]: 4.72%
- inhibition [20]: 19.7%

Structure (SMILES): CN(C)c1ccc(/C=C2\NC(=S)N(Cc3ccccc3)C2=O)cc1
- inhibition [19]: 135% (active)
- inhibition [20]: 24.2% (active)

Structure (SMILES): CN1/C(=c2/s/c(=C3/C(=O)N(c4ccccc4)NC3=Nc3ccccc3)n(C)c2=O)C(C)(C)c2ccccc21
- inhibition [19]: 8.19%
- inhibition [20]: 11.6%

Structure (SMILES): N#C/C(=C\c1ccc(N2CCOCC2)o1)C(=O)N1CCOCC1
- inhibition [19]: 14.7%
- inhibition [20]: 8.42%

Structure (SMILES): Cc1cccc(-n2c(Cc3cc(=O)[nH]c(=O)[nH]3)nnc2SCC(=O)Nc2cccc(C(F)(F)F)c2)c1
- inhibition [19]: 6.02%
- inhibition [20]: 3.28%

Structure (SMILES): CS(=O)(=O)N(Cc1ccccc1)c1ccc(C(=O)NN=C2CCCCCC2)cc1
- inhibition [19]: 3.28%
- inhibition [20]: 6.18%

Structure (SMILES): Cc1cc(S(=O)(=O)c2cc3ccc(O)c(C)c3oc2=O)ccc1F
- activation [12]: 16%
- activation [13]: 13.1%
- inhibition [21]: -24%
- inhibition [22]: -0.08%

Structure (SMILES): C=CCC1=C/C(=C\c2c(N)n3nc(CC(=O)N4CCOCC4)sc3nc2=O)C=C(OC)C1=O
- inhibition [19]: 25.9% (active)
- inhibition [20]: 12.5%

Structure (SMILES): Cn1c2ccccc2c2cc(/C=C(\NC(=O)c3ccccc3)C(=O)NCC(=O)O)ccc21
- inhibition [19]: 17.3% (active)
- inhibition [20]: 5.76%

Structure (SMILES): COc1ccc(N2CCN(C(=O)/C(C#N)=C/c3ccccc3)CC2)cc1
- inhibition [19]: 8.71%
- inhibition [20]: 5.82%
